PubChem BioAssay (Tox21)
Records with an inconclusive call do not appear. Active and inactive are the calls of the source. Unless noted, calls come from the whole dose curve; as a rule, active = well fitted curve in the direction sought with a large enough effect in the repeat runs; inconclusive = weak or mixed curves; inactive = no such curve, though single readings can be large; an effect the other way counts as inactive or inconclusive.

What was measured:
[1] = target: Androgen receptor (Homo sapiens) (UniProt P10275); test: qHTS assay to identify small molecule agonists of the androgen receptor (AR) signaling pathway (AID 743036; active = well fitted activation curve with a large enough effect in the signal ratio in the repeat runs, with a control signal flat, not every such curve was filed as active; the % refers to the signal ratio)
Chain of Androgen receptor (Homo sapiens) (P10275 whole entry, looked up): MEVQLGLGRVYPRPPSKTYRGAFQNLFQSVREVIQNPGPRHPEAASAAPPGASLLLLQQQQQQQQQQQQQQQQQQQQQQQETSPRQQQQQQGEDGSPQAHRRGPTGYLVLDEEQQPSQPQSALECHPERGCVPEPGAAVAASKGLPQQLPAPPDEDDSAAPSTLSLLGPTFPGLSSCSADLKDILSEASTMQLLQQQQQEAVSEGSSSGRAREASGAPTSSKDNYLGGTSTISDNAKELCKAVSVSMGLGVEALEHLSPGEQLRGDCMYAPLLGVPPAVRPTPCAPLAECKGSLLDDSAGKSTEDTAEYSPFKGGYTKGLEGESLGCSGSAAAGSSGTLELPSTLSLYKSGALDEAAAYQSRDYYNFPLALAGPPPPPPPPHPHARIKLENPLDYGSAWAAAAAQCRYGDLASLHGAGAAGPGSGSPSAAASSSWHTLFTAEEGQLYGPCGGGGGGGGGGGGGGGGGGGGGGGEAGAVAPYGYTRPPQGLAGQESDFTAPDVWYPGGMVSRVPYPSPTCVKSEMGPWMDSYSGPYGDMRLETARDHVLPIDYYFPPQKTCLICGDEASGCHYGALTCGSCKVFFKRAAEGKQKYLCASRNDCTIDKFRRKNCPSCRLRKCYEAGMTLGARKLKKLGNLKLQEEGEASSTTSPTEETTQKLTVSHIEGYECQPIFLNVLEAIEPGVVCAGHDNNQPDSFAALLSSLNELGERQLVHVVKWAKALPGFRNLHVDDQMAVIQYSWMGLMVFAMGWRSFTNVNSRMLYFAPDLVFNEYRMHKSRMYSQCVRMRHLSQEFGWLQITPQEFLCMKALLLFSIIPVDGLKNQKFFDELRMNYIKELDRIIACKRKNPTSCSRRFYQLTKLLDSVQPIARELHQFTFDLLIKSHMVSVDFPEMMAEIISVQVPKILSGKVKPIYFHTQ
Summary of the method: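 In this Tox21 qHTS, 2,000 HEK293 AR-bla cells per well were incubated with compounds for 16 h at 37C and 5% CO2. Fluorescence intensity was recorded 2 h after adding LiveBLAzer B/G FRET substrate at room temperature.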

[2] = qHTS assay to identify small molecule antagonists of the glucocorticoid receptor (GR) signaling pathway - cell viability counter screen (AID 720693); note: nearly all actives have a fitted effect of over 55% in size
[3] = qHTS assay for identifying genotoxic compounds that show differential cytotoxicity against isogenic chicken DT40 cell lines with known DNA damage response pathways - wild type cell line (AID 743012); note: nearly all actives have a fitted effect of over 60% in size
Summary of the method: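 Parental DNA repair-proficient DT40 cells, 300 per well, were pre-incubated ~0.5 h at 37 C/5% CO2, pin-dosed with compounds in DMSO, then incubated 40 h. Viability was read as CellTiter-Glo luminescence after 30 min at room temperature.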

[4] = qHTS assay for identifying genotoxic compounds that show differential cytotoxicity against isogenic chicken DT40 cell lines with known DNA damage response pathways - Rad54/Ku70 mutant cell line (AID 743015); note: nearly all actives have a fitted effect of over 60% in size
[5] = qHTS assay to identify small molecule antagonists of the androgen receptor (AR) signaling pathway - cell viability counter screen (AID 743033; note: nearly all actives have a fitted effect of over 45% in size)
[6] = qHTS assay to identify small molecule antagonists of the androgen receptor (AR) signaling pathway using the MDA cell line - cell viability counter screen (AID 743041; note: nearly all actives have a fitted effect of over 45% in size)
Summary of the method: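 R1881-driven MDA-kb2 AR-luc cells, 3,000/well, were dosed with library compounds for 16 h; cell health came from CellTiter-Fluor fluorescence in the reporter wells.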

[7] = qHTS assay to identify small molecule antagonists of the thyroid receptor (TR) signaling pathway - cell viability counter screen (AID 743064); note: nearly all actives have a fitted effect of over 50% in size
Summary of the method: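 Counter screen for cytotoxicity: compound plus T3 (1 nM final) on GH3.TRE-Luc cells, 23.5 h at 37 °C, then fluorescence viability readout with CellTiter-Fluor.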

[8] = qHTS assay to identify small molecule antagonists of the thyroid receptor (TR) signaling pathway (AID 743065); note: nearly all actives have a fitted effect of over 55% in size; note: potency is the fitted concentration of half-maximal effect
Summary of the method: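 Antagonism measured as loss of luciferase signal in GH3 cells stably carrying a TRE-luciferase reporter, co-treated with compound and T3 (1 nM final) for 23.5 h at 37 C. Viability was read in the same well by CellTiter-Fluor.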

[9] = test system: thyroid hormone receptor (rat, GH3 cells); test: qHTS assay to identify small molecule agonists of the thyroid receptor (TR) signaling pathway (AID 743066; calls by dose curve)
[10] = qHTS assay to identify small molecule antagonists of the estrogen receptor alpha (ER-alpha) signaling pathway - cell viability counter screen (AID 743074; calls by dose curve;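 note: HEK293 cells carrying ER-alpha-UAS-bla reporter stimulated with 17beta-estradiol; nearly all actives have a fitted effect of over 45% in size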)
[11] = qHTS assay to identify small molecule antagonists of the estrogen receptor alpha (ER-alpha) signaling pathway using the BG1 cell line - cell viability counter screen (AID 743081);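 note: compound given together with 17beta-estradiol as the ER stimulus; series mostly up to about 70 µM; nearly all actives have a fitted effect of over 45% in size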
Aromatase (Homo sapiens) = Aromatase (Homo sapiens) (UniProt P11511); test: qHTS assay to identify aromatase inhibitors (AID 743083); note: series mostly up to about 70 µM; nearly all actives have a fitted effect of over 55% in size
Chain of Aromatase (Homo sapiens) (P11511 whole entry, looked up): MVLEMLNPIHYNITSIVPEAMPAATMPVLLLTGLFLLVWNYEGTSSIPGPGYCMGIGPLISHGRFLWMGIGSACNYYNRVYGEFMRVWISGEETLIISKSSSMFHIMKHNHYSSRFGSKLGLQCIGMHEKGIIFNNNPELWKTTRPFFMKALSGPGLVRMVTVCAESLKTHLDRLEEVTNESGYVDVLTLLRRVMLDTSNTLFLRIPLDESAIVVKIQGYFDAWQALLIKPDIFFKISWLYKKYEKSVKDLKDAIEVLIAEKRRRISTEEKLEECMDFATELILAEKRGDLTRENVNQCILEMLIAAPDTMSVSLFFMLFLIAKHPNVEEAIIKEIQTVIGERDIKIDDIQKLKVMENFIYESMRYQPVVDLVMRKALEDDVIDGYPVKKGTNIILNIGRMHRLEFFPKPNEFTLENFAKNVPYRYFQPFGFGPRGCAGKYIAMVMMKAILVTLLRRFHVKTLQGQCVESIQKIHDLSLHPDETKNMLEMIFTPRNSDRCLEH

[12] = target: Estrogen receptor (Homo sapiens) (UniProt P03372); test: qHTS assay to identify small molecule agonists of the estrogen receptor alpha (ER-alpha) signaling pathway (AID 743075; calls by dose curve)
Chain of Estrogen receptor (Homo sapiens) (P03372 whole entry, looked up): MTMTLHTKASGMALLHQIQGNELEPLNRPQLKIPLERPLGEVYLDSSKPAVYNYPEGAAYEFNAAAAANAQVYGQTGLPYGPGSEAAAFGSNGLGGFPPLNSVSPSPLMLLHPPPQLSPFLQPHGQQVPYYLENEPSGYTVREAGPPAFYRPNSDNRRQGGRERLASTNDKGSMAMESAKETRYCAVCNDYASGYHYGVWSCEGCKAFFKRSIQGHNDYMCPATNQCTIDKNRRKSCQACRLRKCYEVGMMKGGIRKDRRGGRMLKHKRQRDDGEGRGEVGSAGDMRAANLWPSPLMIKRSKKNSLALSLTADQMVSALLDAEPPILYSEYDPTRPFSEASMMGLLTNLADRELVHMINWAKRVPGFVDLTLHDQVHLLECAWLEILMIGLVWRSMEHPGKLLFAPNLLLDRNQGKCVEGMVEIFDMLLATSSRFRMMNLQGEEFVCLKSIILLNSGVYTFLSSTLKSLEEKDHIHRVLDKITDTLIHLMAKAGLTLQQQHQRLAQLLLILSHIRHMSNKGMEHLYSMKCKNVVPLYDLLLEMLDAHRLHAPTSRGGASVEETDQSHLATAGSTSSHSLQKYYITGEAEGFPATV

[13] = target: Estrogen receptor (Homo sapiens) (UniProt P03372); test: qHTS assay to identify small molecule agonists of the estrogen receptor alpha (ER-alpha) signaling pathway using the BG1 cell line (AID 743079); note: nearly all actives have a fitted effect of over 20% in size
[14] = target: Estrogen receptor (Homo sapiens) (UniProt P03372); test: qHTS assay to identify small molecule antagonists of the estrogen receptor alpha (ER-alpha) signaling pathway (AID 743069; active = well fitted curve in the direction sought with a large enough effect in the signal ratio in the repeat runs, not every such curve was filed as active; the % refers to the signal ratio)
Summary of the method: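 Compound effects are measured against 17beta-estradiol stimulation in HEK293 cells with a UAS-controlled beta-lactamase reporter for ER-alpha. Exposure lasts 18 hr at 37C; LiveBLAzer B/G FRET substrate follows for 2 hr at room temperature.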

[15] = qHTS assay to identify small molecule antagonists of the estrogen receptor alpha (ER-alpha) signaling pathway using the BG1 cell line (AID 743080; calls by dose curve;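 note: BG1 cells stimulated with 17beta-estradiol alongside compound; series mostly up to about 70 µM; nearly all actives have a fitted effect of over 25% in size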)
Summary of the method: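 BG1-Luc-4E2 cells (endogenous full-length ER-alpha, 4xERE luciferase) hormone-starved 5 days in charcoal-stripped FBS, plated 4,000/well for 24 h, then compound plus 17beta-estradiol for 21.5 h at 37 C; ONE-Glo luminescence read.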

[16] = qHTS assay for identifying genotoxic compounds that show differential cytotoxicity against isogenic chicken DT40 cell lines with known DNA damage response pathways - Rev3 mutant cell line (AID 743014); note: nearly all actives have a fitted effect of over 55% in size
[17] = target: Androgen receptor (Homo sapiens) (UniProt P10275); test: qHTS assay to identify small molecule antagonists of the androgen receptor (AR) signaling pathway (AID 743035; active = well fitted inhibition curve with a large enough effect in the signal ratio in the repeat runs, not every such curve was filed as active; the % refers to the signal ratio)
Summary of the method: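 HEK293 cells stably carrying a UAS-driven beta-lactamase reporter (AR-UAS-bla GripTite) were plated for 4 h at 37C, then given compound and the agonist R1881 and incubated 16 h. Reporter activity was read by LiveBLAzer B/G FRET fluorescence after 2 h at room temperature.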

[18] = target: Androgen receptor (Homo sapiens) (UniProt P10275); test: qHTS assay to identify small molecule agonists of the androgen receptor (AR) signaling pathway using the MDA cell line (AID 743040; note: nearly all actives have a fitted effect of over 20% in size)
Summary of the method: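 After a 5 h incubation at 37C and 0% CO2, MDA-kb2 reporter cells were dosed with compounds in DMSO and kept 16 h under the same conditions. Luciferase activity was then read as luminescence with ONE-Glo.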

[19] = target: Androgen receptor (Homo sapiens) (UniProt P10275); test: qHTS assay to identify small molecule antagonists of the androgen receptor (AR) signaling pathway using the MDA cell line (AID 743042; note: nearly all actives have a fitted effect of over 55% in size)
Summary of the method: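 Antagonist mode: compounds plus R1881 agonist added to MDA-kb2 AR-luc cells, incubated 16 h at 37C. Luciferase reporter luminescence quantified, with multiplexed CellTiter-Fluor readout for cell viability.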

Measured: Potency

Cc1ccc(-c2ncc(Cl)cc2-c2ccc(S(C)(=O)=O)cc2)cn1
inactive: [1]

CO[C@@]1(NC(=O)CSC[C@@H](N)C(=O)O)C(=O)N2C(C(=O)O)=C(CSc3nnnn3C)CS[C@@H]21
inactive: [1]

[Ca+2]
inactive: [2] | [3] | [4] | [5] | [6] | [7] | [8] | [9] | [10] | [11] | Aromatase (Homo sapiens)

COc1cc(C(=O)NCc2ccc(OCCN(C)C)cc2)cc(OC)c1OC
inactive: [2] | [3] | [4] | [6] | [7] | [8] | [9] | [12] | [13] | [11] | Aromatase (Homo sapiens)

CN1C(C)(C)CC(O)CC1(C)C
not listed: [1] | [8] | [9] | [16] | [17] | [18] | [19]
inactive: all other assays above

C[N+]12CCC(CC1)C(OC(=O)C(O)(c1ccccc1)c1ccccc1)C2 (configuration not stated)
inactive: [2] | [3] | [4] | [5] | [6] | [7] | [8] | [9] | [10] | [11]

CC1OC1C1CCC2(C)OC2C1 (configuration not stated)
not listed: [1] | [4] | [7] | [15] | [17] | [18] | [19]
inactive: all other assays above

COc1c(N2CCNC(C)C2)c(F)cc2c(=O)c(C(=O)O)cn(C3CC3)c12 (configuration not stated)
inactive: [2] | [3] | [16] | [5] | [6] | [7] | [8] | [9] | [10] | [11] | Aromatase (Homo sapiens)

CN1[C@@H]2CC[C@H]1CC(OC(=O)C(O)c1ccccc1)C2 (some centres not stated)
not listed: [1] | [4] | [6] | [15] | [17] | [18] | [19]
inactive: all other assays above

C=CN1CCCCCC1=O
inactive: [2] | [3] | [16] | [5] | [7] | [10] | [11]

c1ccc(CCc2ccccc2)cc1
inactive: [2] | [16] | [4] | [5] | [6] | [7] | [8] | [9] | [10] | [11] | Aromatase (Homo sapiens)

CC(=O)OCC(=O)[C@@]1(O)[C@H](C)C[C@H]2[C@@H]3CCC4=CC(=O)C=C[C@]4(C)[C@@]3(F)[C@@H](O)C[C@@]21C
inactive: [2] | [3] | [5] | [7] | [8] | [9] | [10] | [11] | Aromatase (Homo sapiens)

C=COCC1CCC(COC=C)CC1 (configuration not stated)
not listed: [1] | [4] | [14] | [16] | [17] | [18] | [19]
inactive: all other assays above

COc1ccc2cc1Oc1cc3c(cc1OC)CC[N+](C)(C)[C@H]3Cc1ccc(cc1)Oc1c(OC)c(OC)cc3c1[C@@H](C2)[N+](C)(C)CC3
not listed: [1] | [14] | [16] | [17] | [18] | [19]
inactive: all other assays above

C=CCCC(=O)O
not listed: [1] | [4] | [13] | [16] | [17] | [18] | [19]
inactive: all other assays above

CC(=O)Nc1ccc(OCC(O)CNC(C)C)cc1 (configuration not stated)
inactive: [2] | [3] | [4] | [5] | [6] | [7] | [10] | [11] | Aromatase (Homo sapiens)

CC(N)C12CC3CC(CC(C3)C1)C2 (configuration not stated)
not listed: [1] | [4] | [16] | [17] | [18] | [19]
inactive: all other assays above

CC(C)NNC(=O)c1ccncc1
not listed: [1] | [4] | [6] | [12] | [13] | [14] | [16]
inactive: all other assays above

O=S(=O)(O)c1cccc(S(=O)(=O)O)c1
not listed: [1] | [4] | [14] | [15] | [16]
inactive: all other assays above

CN(C)[C@@H]1C(=O)C(C(=O)NCN2CCCC2)=C(O)[C@@]2(O)C(=O)C3=C(O)c4c(O)cccc4[C@@](C)(O)C3C[C@@H]12 (some centres not stated)
inactive: [2] | [3] | [16] | [5] | [7] | [8] | [9] | [10] | [11] | Aromatase (Homo sapiens)

NC(CCC(=O)O)C(=O)O (configuration not stated)
not listed: [1] | [4] | [8] | [15] | [17] | [18] | [19]
inactive: all other assays above

Cc1ccc(C(=O)Nc2ccc(S(=O)(=O)O)c3cc(S(=O)(=O)O)cc(S(=O)(=O)O)c23)cc1NC(=O)c1cccc(NC(=O)Nc2cccc(C(=O)Nc3cc(C(=O)Nc4ccc(S(=O)(=O)O)c5cc(S(=O)(=O)O)cc(S(=O)(=O)O)c45)ccc3C)c2)c1
not listed: [1] | [4] | [10] | [14] | [17] | [18] | [19]
inactive: all other assays above

CCCc1ncc(C[n+]2ccccc2C)c(N)n1
inactive: [2] | [16] | [4] | [5] | [6] | [7] | [8] | [9] | [10] | [11] | Aromatase (Homo sapiens)

CC(=O)C1CCCCC1=O (configuration not stated)
not listed: [1] | [4] | [6] | [14] | [17] | [18] | [19]
inactive: all other assays above

O=C(c1ccccc1)C1(O)CCCCC1
inactive: [2] | [3] | [16] | [5] | [7] | [8] | [9] | [10] | [11] | Aromatase (Homo sapiens)

CNC(=O)Nc1ccc(Cl)c(Cl)c1
active: [8] 30.6 µM
not listed: [4] | [12] | [15] | [16] | [17]
inactive: all other assays above
